Laboratory results as given in PubChem BioAssay (NCI).
Compounds without any hit were thinned out: in the full panel of roughly 79,000, 15% have a hit. No stated cut-off is given here; in the data, active means growth inhibition above about 70%; inactive means the rest. Where a SMILES comes first, the peptide text is derived from it. [ ]: non-standard residue; d: D form. The star is where a group is joined. ξ: configuration not given here. ξD = NC(CC(=O)O)C(=O)O; Boc = CC(C)(C)OC(=O)*; Aib = CC(C)(N)C(=O)O; OtBu = CC(C)(C)O*

Legend:
[1] = NCI Yeast Anticancer Drug Screen. Data for the rad50 strain (AID 155);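 further: 0% = growth of vehicle-only cultures of the same strain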; conditions: S. cerevisiae rad50 strain growth inhibition; at 50.0 µM; hits give high values
Summary of the method: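 Vehicle-treated cultures provide the reference for the growth inhibition reported for compound-exposed, repair-deficient yeast.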

[2] = NCI Yeast Anticancer Drug Screen. Data for the mec2-1 strain (AID 157); conditions: S. cerevisiae mec2-1 strain, at 50.0 µM, hits give high values
Summary of the method: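 Cells of the genetically defined mec2-1 yeast strain are incubated with test compound. Inhibition of growth is calculated against vehicle-treated controls.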

[3] = NCI Yeast Anticancer Drug Screen. Data for the sgs1 mgt1 strain (AID 161);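 further: 0% = growth of cultures given vehicle only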; conditions: S. cerevisiae sgs1 mgt1 strain, at 50.0 µM, hits give high values
Summary of the method: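 Mutant yeast exposed to compound; growth scored against vehicle-only wells.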

[4] = NCI Yeast Anticancer Drug Screen. Data for the cln2 rad14 strain (AID 165);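 further: 0% = growth equal to vehicle treated cultures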; conditions: S. cerevisiae cln2 rad14 strain, at 50.0 µM, hits give high values
Summary of the method: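 The screen exposed genetically defined yeast (cln2 rad14) to test compounds and scored growth inhibition relative to vehicle-treated controls.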

[5] = NCI Yeast Anticancer Drug Screen. Data for the bub3 strain (AID 167); conditions: S. cerevisiae bub3 mutant strain, at 50.0 µM, hits give high values
Summary of the method: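 Mutant yeast screening strain plus compound; vehicle-treated cultures serve as the 0% inhibition reference.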

[6] = NCI Yeast Anticancer Drug Screen. Data for the mlh1 rad18 strain (AID 175); conditions: S. cerevisiae mlh1 rad18 strain growth inhibition; at 50.0 µM; hits give high values
Summary of the method: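 Compound-treated yeast growth, normalised to vehicle controls. Strain bears defined DNA repair mutations.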

Measured: growth inhibition

Cc1ccc(S(=O)(=O)Nn2c(O)c(C#N)c(-c3ccc(Cl)cc3)c(C#N)c2=O)cc1
inactive: [1] 1.3% | [2] 20.3% | [3] 11.2% | [4] 11.5% | [5] 15.5% | [6] 32.3%

CC(=O)/C=C\c1ccc(-c2ccccc2)cc1
inactive: [1] 2.65% | [2] -36.2% | [3] -3.6% | [4] -0.6% | [5] -18.9% | [6] -22.7%

Cc1cc(/C=C\[N+](=O)[O-])c(C)c2c1oc1ccccc12
inactive: [1] -10.8% | [2] -2.55% | [3] 2.1% | [4] 4.75% | [5] 2.4% | [6] -7.05%

CC(=O)Oc1ccc([N+](=O)[O-])cc1
inactive: [1] 16.9% | [2] 12.7% | [3] 27.4% | [4] -17.7% | [5] -1% | [6] 34%

Nc1nc2c(ncn2C2OC(COC(=O)c3ccccc3)C(OC(=O)c3ccccc3)C2OC(=O)c2ccccc2)c(=O)[nH]1 (stereo not drawn)
inactive: [1] -25.9% | [2] -12.8% | [3] -0.6% | [4] 11.5% | [5] 0.9% | [6] -7.65%

CCc1cccc(C(C)CC)c1N=C(NC(=O)c1ccccc1C(=O)NC(=Nc1c(CC)cccc1C(C)CC)SC)SC (stereo not drawn)
inactive: [1] -0.7% | [2] -3.15% | [3] 5.3% | [4] 6.3% | [5] 15.1% | [6] -5.15%

COC(=O)C(C)(C)NC(=O)C(C)(C)NC(=O)C(CC(=O)OC(C)(C)C)NC(=O)OC(C)(C)C (stereo not drawn) (Boc-[ξD](OtBu)-[Aib]-[Aib]-OMe)
inactive: [1] -29.3% | [2] -16.1% | [3] -21.1% | [4] -7.4% | [5] -18.4% | [6] -28.7%

CCOC(=O)Cn1nnnc1N
inactive: [1] -3.4% | [2] 23.6% | [3] -5.2% | [4] -21.9% | [5] -13.8% | [6] 30.6%

O=C1CCCC2=C1C(c1ccccc1)/C(=N/O)O2 (stereo not drawn)
inactive: [1] 14.6% | [2] -11.2% | [3] -4.45% | [4] -12.1% | [5] 8% | [6] 16.1%

CN(C)C1C(=O)c2ccccc2C1=O
inactive: [1] -34.6% | [2] -27.6% | [3] -29.5% | [4] -5.1% | [5] 0.05% | [6] -14.8%

COc1ccc(C(c2cc3c(cc2O)OCO3)N2CCCCC2)c(OC)c1 (stereo not drawn)
inactive: [1] -31.2% | [2] -13.1% | [3] -12.2% | [4] -22.4% | [5] -2.15% | [6] -6.95%

Cc1cc(O)c(C(C)C)cc1NC(=S)Nc1ccc(S(=O)(=O)c2ccc(NC(=S)Nc3cc(C(C)C)c(O)cc3C)cc2)cc1
inactive: [1] 7.55% | [2] 20.1% | [3] 36.9% | [4] 17.9% | [5] 6.65% | [6] 51.2%

Cc1cc2ncn(C3CCCO3)c2cc1C (stereo not drawn)
inactive: [1] 6.35% | [2] -6.1% | [3] -14.3% | [4] 3.45% | [5] 3.7% | [6] -23.1%

CCC(C)(C)C1CCCCC1OC(C)=O (stereo not drawn)
inactive: [1] 7.95% | [2] -2.6% | [3] 2.55% | [4] 7.95% | [5] 2.9% | [6] 1.25%

O=C([O-])[C+](C=Cc1cccc2ccccc12)C(=O)O
inactive: [1] 9.05% | [2] -5.4% | [3] 8.35% | [4] 5.35% | [5] 3.35% | [6] 31.3%

O=C(Cl)c1cc(Cl)cc(Cl)c1Br
inactive: [1] 12.9% | [2] 4.7% | [3] 34.5% | [4] 17.6% | [5] 15.9% | [6] 25.7%

O=C1/C(=C/c2ccc(O)c(CN3CCCCC3)c2)CCC/C1=C\c1ccc(O)c(CN2CCCCC2)c1
inactive: [1] -0.8% | [2] 23.9% | [3] 1.75% | [4] -8% | [5] -1.9% | [6] 19.4%

O=C(CC(O)(C(F)(F)F)C(F)(F)F)c1cccs1
inactive: [1] 3.65% | [2] 15.4% | [3] 3.75% | [4] -34.9% | [5] -5.15% | [6] 7.5%

CSC1(C)C(=O)Nc2ccc(C(F)(F)F)cc21 (stereo not drawn)
inactive: [1] 9.35% | [2] 4.8% | [3] -0.05% | [4] 17.7% | [5] -6.15% | [6] 0.1%

COCCOCc1nc(C#N)c(N)o1
inactive: [1] -6.6% | [2] 2.6% | [3] -36% | [4] 13.8% | [5] -24% | [6] -66.2%

CC1(C)CNC[C@](C)(OCCCO[C@@]2(C)CNCC(C)(C)NC2=O)C(=O)N1
inactive: [1] -11.4% | [2] -33.5% | [3] -21.2% | [4] 25.6% | [5] 3.95% | [6] -9.45%

COc1ccccc1-c1cc(=O)c2c(C)cc(C)nc2[nH]1
inactive: [1] -15.8% | [2] -16.1% | [3] -0.6% | [4] -20.3% | [5] 6.25% | [6] 1.65%

COc1ccc2[nH]cc(CC(NC(C)=O)C(=O)O)c2c1 (stereo not drawn)
inactive: [1] 1.75% | [2] -0.9% | [3] 1.55% | [4] -0.5% | [5] 3.85% | [6] -1.25%

Cc1cc(=O)[nH]c(NN2C(Cl)C(=O)C2c2ccc([N+](=O)[O-])cc2)n1 (stereo not drawn)
inactive: [1] 15.8% | [2] -24.2% | [3] 12.7% | [4] 2.7% | [5] 3.85% | [6] -18.8%

O=C(O)CCC(=O)Nc1ccc(F)cc1
inactive: [1] 9.9% | [2] 26.6% | [3] 4.7% | [4] -86.3% | [5] 7.3% | [6] 1%

Cc1ccc(OC(=O)Nc2ccc(C(=O)O)c(O)c2)cc1
inactive: [1] -10.9% | [2] 8.3% | [3] 9.2% | [4] -6.75% | [5] -4.7% | [6] -5.2%

NC(=O)c1cc2c(c3c1CCCC3)CCCC2
inactive: [1] 4.2% | [2] -6.6% | [3] -3.55% | [4] -52% | [5] -13.9% | [6] -2.3%

CCCCNC(=O)C1CCC(CC2CCCCC2)CC1 (stereo not drawn)
inactive: [1] 22.8% | [2] 28.7% | [3] 12.5% | [4] -3.3% | [5] 18.4% | [6] 10.6%

Cn1nc(-c2ccccc2)c([N+](=O)[O-])c1NCc1ccccc1
inactive: [1] -0.8% | [2] -1.95% | [3] -4.4% | [4] -29.1% | [5] 6.4% | [6] 1.15%

CC(=O)Nc1c(C(N)=O)cnn1-c1ccccc1
inactive: [1] 17.9% | [2] 26.6% | [3] 17.7% | [4] -0.2% | [5] 24.5% | [6] 36.9%

COc1ccc2c(c1)CCC1C2CCC2(C)C(=O)C(n3cnc4c(=S)nc[nH]c43)CC12 (stereo not drawn)
inactive: [1] 42.3% | [2] 24.4% | [3] 50% | [4] 34.5% | [5] 14.2% | [6] 51.8%

Cc1cc(O)oc(=O)c1
inactive: [1] -7.7% | [2] -15.1% | [3] -7.2% | [4] -44.4% | [5] 1.85% | [6] -4.85%

CCOC(=O)c1c(SCCO)n(-c2ccccc2)c(=S)n(-c2ccccc2)c1=O
inactive: [1] -22.7% | [2] -25.2% | [3] -22.7% | [4] 1.75% | [5] -13.3% | [6] -19.4%

O=C(O)C(CO)N=Cc1nc(-c2ccccc2)oc1O (stereo not drawn)
inactive: [1] 0.2% | [2] 6.05% | [3] 12.4% | [4] 9.25% | [5] -6.25% | [6] -11.8%

OCc1ccc(F)cc1
inactive: [1] -6.35% | [2] -14.6% | [3] -7.5% | [4] 3.25% | [5] -10.8% | [6] 3.45%

CC(=O)O[C@H]1CC[C@@]2(C)[C@@H](CC[C@@H]3[C@@H]2CC[C@]2(C)[C@@H](C(=O)CCC(F)(F)F)CC[C@@H]32)C1
inactive: [1] 16.9% | [2] 20.9% | [3] 33.6% | [4] 23.3% | [5] 0.15% | [6] 18.9%

CCC=Nc1ccccc1CO
inactive: [1] 12.2% | [2] 8.5% | [3] -1.05% | [4] 30.3% | [5] -4% | [6] 5.4%

COc1nc(N)c2[nH]cnc2n1
inactive: [1] 0.95% | [2] 21.4% | [3] 2.05% | [4] 21.4% | [5] 5.15% | [6] 3.4%
